# Screens: PubChem BioAssay, several laboratories
# The sample as a whole holds a higher share of hits than the screen did.
# Calb biofilm kill: kills Candida albicans biofilms | inhibition, % at 6 µM | 85,000 tested, 0.14% active | C. albicans biofilm + clotrimazole, Alamar Blue;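 active = inhibition above 20%; inactive = inhibition below 20%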;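 note: preformed 24 hr biofilms exposed to compound for 48 hr; 0% = biofilm without compound and 100% = blank killed by clotrimazole plus chlorhexidine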
# FXIa inh mix: factor XIa (human) inhibition, mixture screen; P03951; purified FXIa, fluorogenic substrate, pooled mixtures; inhibition, % at 5 µM; 62,000 tested, 0.19% active; AID 680;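 note: each value is inhibition by a whole ten-compound pool holding the compound; 0% = enzyme with no mixture and 100% = wells lacking enzyme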
# FXIIa inh mix: inhibitors of human coagulation factor XIIa, pooled mixtures; P00748; purified FXIIa, fluorogenic substrate; inhibition, % at 5 µM; 62,000 tested, 0.2% active; AID 684;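 note: 0% = enzyme without compound and 100% = no enzyme blank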
# TNAP act DEA: human TNAP activation, intermediate phosphate acceptor. P05186. purified TNAP, CDP-star luminescence, 100 mM DEA, 30 min; active compounds read high; scale: 0 levamisole-inhibited, 1 vehicle-only enzyme. activation factor at 20 µM. 64,000 tested, under 10 active. AID 813;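 active = activation factor of at least 2 at 20 µM, relative to controls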
# HePTP inh: human HePTP phosphatase inhibition; recombinant HePTP phosphatase activity, OD absorbance; 110,000 tested, 0.64% active; inhibition, % at 20 µM; in the data active = inhibition above about 50%;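 note: plate controls were vehicle for no effect and reference inhibitor for full effect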
# Target sequence (P35236 whole entry, looked up): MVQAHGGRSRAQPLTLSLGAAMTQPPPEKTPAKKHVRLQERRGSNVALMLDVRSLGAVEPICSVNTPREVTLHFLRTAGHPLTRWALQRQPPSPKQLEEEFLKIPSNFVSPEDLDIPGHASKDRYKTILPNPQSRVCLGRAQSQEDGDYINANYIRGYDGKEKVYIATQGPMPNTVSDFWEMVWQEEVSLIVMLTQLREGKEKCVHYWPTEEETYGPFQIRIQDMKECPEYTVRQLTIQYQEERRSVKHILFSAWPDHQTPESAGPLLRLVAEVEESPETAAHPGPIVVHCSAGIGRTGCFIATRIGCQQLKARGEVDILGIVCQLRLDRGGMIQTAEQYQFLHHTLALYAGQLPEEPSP
# D1 mod: allosterically modulates the human D1 dopamine receptor; P21728; HEK293 D1, CRE-luciferase, dopamine EC30 potentiation; actives deviate in either direction; B-score at 10 µM; 58,000 tested, 5.9% active; AID 641;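 active = luminescence count or its row- and column-corrected plate score outside the 99.7% band of the plate's sample wells, on either side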
# D1 mod confirm: confirmation of human D1 dopamine receptor allosteric modulators; shares compounds with D1 mod; HEK293 D1 CRE-luciferase, dopamine EC30 potentiation; active compounds read high; luminescence at 10 µM; 2,200 tested, 88% active; AID 642;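 active = luminescence in either of two replicates above the same-plate mean plus 3 SD of the low-dose dopamine control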
# D1 ag no DA: D1 (human) signaling in absence of dopamine | shares compounds with D1 mod | HEK293 D1 CRE-luciferase, luminescence, no dopamine; active compounds read high | luminescence at 10 µM | 1,900 tested, 0.8% active | AID 646; in the data active = luminescence above about 3900
# Isoprot counter: counter-screen for D1 modulators: isoproterenol response in HEK293 cells | shares compounds with D1 mod | HEK293 D1 CRE-luciferase, isoproterenol EC30 counter-screen; active compounds read high | luminescence at 10 µM | 2,200 tested, 63% active | AID 647;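 active = luminescence in either replicate above plate mean of wells with a partly effective reference agonist dose plus 3 SD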;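 note: isoproterenol raises cAMP through native beta-adrenoceptor Gs so signal bypasses D1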
# * marks the source's active call; other numbers are inactive results; x = no result given. Cut-off read from the data, not from the text of the source, unless noted: active = inhibition above about 20% (passing the limit was not always enough); inactive = the rest.
SMILES,Calb biofilm kill,FXIa inh mix,FXIIa inh mix,TNAP act DEA,HePTP inh,D1 mod,D1 mod confirm,D1 ag no DA,Isoprot counter
Cc1ccc(NCC(=O)N/N=C\c2cccc(OC(=O)c3ccccc3)c2)cc1,x,x,x,x,-1,x,x,x,x
COc1ccc(CN2CCN(S(=O)(=O)c3ccc(NC(C)=O)cc3)CC2)cc1OC,8,-4,4,0.9,2,5.2*,15368*,1544,3736*
CCC(C)Sc1nc2c(c(=O)[nH]c(=O)n2C)n1Cc1ccc(Cl)cc1 (stereo unspecified),4,5,1,1,1,0.03,x,x,x
COc1ccc(CNC(=O)c2c(O)c3cccc4c3n(c2=O)CCC4)cc1OC,6,-3,5,0.9,4,6.2*,10888*,1696,3828*
COc1nc(OC)nc(N2CCC(C(=O)NCc3ccco3)CC2)n1,11,-2,7,0.9,-2,-1,x,x,x
C=CCNC(=O)c1cc(OC)c(OC)c(OC)c1,x,x,x,x,3,x,x,x,x
COc1ccc(-c2[nH]c(-c3ccc(C)cc3)nc2SCC(=O)NCc2ccco2)cc1OC,11,x,x,x,x,x,x,x,x
CCN(CC)c1ncnc2scc(C3COc4ccccc4O3)c12 (stereo unspecified),3,x,x,x,x,x,x,x,x
Cc1cccc(OCC(=O)NCc2ccco2)c1,x,x,x,x,4,x,x,x,x
Cc1cc(C)nc(SCC(=O)Nc2ncc3c(n2)CC(C)(C)CC3=O)n1,1,11,-12,1,5,5.3*,7004*,1576,2664
O=C(CC1Sc2ccccc2NC1=O)Nc1ccc(O)cc1 (stereo unspecified),x,x,x,x,6,x,x,x,x
COc1cccc(C=Nc2cc(Cl)cc(Cl)c2)c1O,x,x,x,x,5,x,x,x,x
CCOC(=O)C1CCN(S(=O)(=O)c2cc(Br)cc3c2N(C(C)=O)C(C)C3)CC1 (stereo unspecified),2,-1,-16,0.9,10,4.6*,8392*,1388,3688*
O=C(O)Cc1ccc(/C(=N\O)c2cccs2)s1,x,x,x,x,5,x,x,x,x
COc1ccc(NC(=O)c2ccc(-n3cnnn3)cc2)cc1,x,x,x,x,0,x,x,x,x
CCOc1cc(/C=C2\SC(=S)N(CCS(=O)(=O)O)C2=O)ccc1O,x,x,x,x,-6,x,x,x,x
O=C(Nc1ccccc1Br)c1cc(-c2cccs2)nc2ccccc12,x,x,x,x,1,x,x,x,x
CCCCCCN1C=CC(=C2C(=O)c3ccccc3C2=O)C=C1,x,x,x,x,-4,x,x,x,x
Cc1cccc(-c2nnc3n2N=C(c2ccccc2)CS3)c1,5,x,x,0.8,8,16*,3880,1728,4692*
COc1cc(C2c3sc(=O)[nH]c3SC3C4CCC(C4)C23)ccc1O (stereo unspecified),x,11,-5,0.9,-5,8.5*,18840*,1528,4160*
Cc1cccc(CSC2=NCCN2C(=O)c2ccco2)c1,0,0,4,0.9,3,3.8*,9944*,1728,3308
CN(Cc1ccccc1)c1nc2c(c(=O)[nH]c(=O)n2C)n1CCOc1ccccc1,3,3,0,0.9,-8,6.8*,12188*,1500,4732*
C=CCn1c2ccccc2c2nnc(SCN3C(=O)c4ccccc4C3=O)nc21,x,7,1,0.8,18,9.9*,16236*,1984,5420*
Cc1ccc(C)c(NC(=O)CCC2CCCCC2)c1,x,x,x,x,4,x,x,x,x
Cc1occc1C(=O)Nc1ccc(C(=O)O)cc1,x,x,x,x,-17,x,x,x,x
SMILES,Calb biofilm kill,FXIa inh mix,FXIIa inh mix,TNAP act DEA,HePTP inh,D1 mod,D1 mod confirm,D1 ag no DA,Isoprot counter
CCOc1ccccc1N1C(=O)C2C3C=CC(C4CC34)C2C1=O (stereo unspecified),x,x,x,x,1,x,x,x,x
Cc1cc(-c2ccccc2)nc2cc(C(=O)Nc3ccc(Cl)cc3)nn12,x,x,x,x,8,x,x,x,x
CCOC(=O)Cc1[nH]nc2c1C(c1cccc(OC)c1OC)C(C#N)=C(N)O2 (stereo unspecified),4,9,-22,1,8,6.3*,7976*,1640,2760
Cc1cc(C(F)F)n2ncc(C(=O)NCc3ccccc3C(F)(F)F)c2n1,-2,7,2,0.8,13,5.3*,8576*,x,3500*
COc1cccc(C2=CC(c3ccc(OC)c(OC)c3OC)n3nnnc3N2)c1 (stereo unspecified),9,5,10,0.9,1,19*,12516*,x,6192*
C=C(C)Cn1c(SCC)nc2ccccc2c1=O,11,13,5,0.9,6,5,x,x,x
O=C(CCNS(=O)(=O)c1cccs1)N1CCc2ccccc2C1,3,3,5,0.9,-3,3.4*,4796,x,2812*
C=CCN1CN(S(=O)(=O)c2cccs2)c2nc3ccccc3nc21,-1,5,-18,0.9,4,6*,14144*,1432,3188*
CCOC(=O)Nc1ccc2c(c1)N(C(=O)CCN1CCOCC1)c1ccccc1S2=O (stereo unspecified),3,8,7,0.9,2,0.34,x,x,x
c1ccc2c(c1)nc(Nc1ccc3c(c1)OCO3)c1nnnn12,5,14,-13,0.9,1,8.6*,10812*,1496,3840*
O=S(=O)(Nc1ccc(-c2nc3cccnc3s2)cc1)c1cccs1,3,-44,0,1,0,8.5*,19148*,1852,3344*
Cc1ccc(C2=NC(=O)/C(=C/c3cc4c(cc3Br)OCO4)S2)cc1,x,x,x,x,9,x,x,x,x
Nc1c(C(=O)c2ccc(Cl)cc2)sc2nc(-c3ccccc3)ccc12,x,x,x,x,0,x,x,x,x
CCOc1ccc(C(=O)OCn2nnc3ccccc3c2=O)cc1OC,x,-1,-32,0.9,-2,16*,23528*,1684,4812*
COc1ccc(C(=O)NC(=S)Nc2ccc(I)cc2)cc1,x,x,x,x,-5,x,x,x,x
CCN(CC)c1ccc(C=Nn2cnnc2)cc1,x,x,x,x,5,x,x,x,x
CCN(CC)CCOc1ccccc1C,x,x,x,x,11,x,x,x,x
CCN=C(Nc1ccc2c(c1)OCO2)SC1CC(=O)N(c2ccccc2F)C1=O (stereo unspecified),5,3,4,0.9,0,6.4*,12104*,2380,3376*
N/C(=N/O)c1nc(N2CCCC2)nc(N(c2ccccc2)c2ccccc2)n1,7,-1,8,0.9,11,7.2*,13376*,1828,4252*
CCCCC(CC)CNC(=O)C(=O)NCC1CCCO1 (stereo unspecified),x,x,x,x,-8,x,x,x,x
CCOC(=O)c1sc(NC(=O)CSc2nncs2)c(C(=O)OCC)c1C,7,2,-16,0.9,3,4*,6908*,1576,2668
c1ccc(-c2nc[nH]c2-c2ccccc2)cc1,8,11,2,0.9,0,4.9*,13428*,1748,2876
